Measured values taken from PubChem BioAssay (EPA / NIEHS).
Results filed as inconclusive are left out. Calls of active or inactive are those of the source. The calls were made as follows, unless noted: active = hit-call score of the fitted dose curve at least 0.9, where 1 is the maximum; inconclusive = response in the unintended direction; inactive = score below 0.9.

Assays:
[1] = ATG_EGR_CIS: Attagene CIS-FACTORIAL HepG2 Assay for human Early Growth Response 1 (EGR1) (AID 2282938; active = hit-call score of the fitted dose curve at least 0.9, where 1 is the maximum; inactive = score below 0.9); settings: HepG2 Attagene CIS-FACTORIAL EGR reporter mRNA; actives raise or lower the signal
Method in brief: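 Endogenous TF activity in HepG2 liver cells was gauged through cis-promoter reporter constructs transiently transfected. After 24 h dosing, reporter mRNA was quantified by RT-PCR and capillary electrophoresis, and curves fitted in both directions versus DMSO.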

[2] = ATG_ISRE_CIS: Attagene CIS-FACTORIAL HepG2 Assay for human Interferon Regulatory Factor 1 (IRF1) binding to an Interferon-Stimulated Response Element (ISRE) (AID 2282948; active = hit-call score of the fitted dose curve at least 0.9, where 1 is the maximum; inactive = score below 0.9); settings: HepG2 ISRE cis-reporter (Attagene), mRNA transcription readout; actives raise or lower the signal
Method in brief: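 Transiently transfected HepG2 cells carrying cis-element reporter units, dosed 24 hours. Reporter mRNA quantified by RT-PCR, fluorescent primer extension, HpaI digestion and capillary electrophoresis. Bidirectional fitting relative to DMSO.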

[3] = ATG_M_06_CIS: Attagene CIS-FACTORIAL HepG2 Assay for M06 Transcription Factor (Internal Marker) (AID 2282950; active = hit-call score of the fitted dose curve at least 0.9, where 1 is the maximum; inactive = score below 0.9); settings: HepG2 Attagene CIS-FACTORIAL M06 internal marker reporter; actives raise or lower the signal
Method in brief: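 Read-out is fluorescence of labelled reporter cDNA fragments resolved by capillary electrophoresis after RT-PCR. Cells: HepG2 carrying transfected cis-promoter reporter units, treated 24 h. Gain or loss of signal fitted relative to DMSO.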

[4] = target: Hepatocyte nuclear factor 6 (Homo sapiens) (UniProt Q9UBC0); test: ATG_HNF6_CIS: Attagene CIS-FACTORIAL HepG2 Assay for human Hepatocyte Nuclear Factor 6 (HNF6) (AID 2282952; active = hit-call score of the fitted dose curve at least 0.9, where 1 is the maximum; inactive = score below 0.9); settings: HepG2 Attagene cis-factorial HNF6 reporter transcription; actives raise or lower the signal
Method in brief: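 Transiently transfected HepG2 cells expressing cis-regulated reporter transcription units were exposed to chemical for 24 h in a 24-well format. Reporter transcript abundance was determined by fluorescence capillary electrophoresis.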

[5] = ATG_PBREM_CIS: Attagene CIS-FACTORIAL HepG2 Assay for human Phenobarbital-responsive Enhancer Module (PBREM) (AID 2282955; active = hit-call score of the fitted dose curve at least 0.9, where 1 is the maximum; inactive = score below 0.9); settings: HepG2 PBREM cis-reporter, Attagene multiplexed transcription; actives raise or lower the signal
Method in brief: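 Fluorescence of labelled reporter cDNA fragments, resolved by capillary electrophoresis, gives mRNA induction in transfected HepG2 cells treated for 24 h; DMSO serves as negative control and baseline.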

[6] = ATG_TAL_CIS: Attagene CIS-FACTORIAL HepG2 Assay for human TAL Basal Promoter (AID 2282966; active = hit-call score of the fitted dose curve at least 0.9, where 1 is the maximum; inactive = score below 0.9;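 also: background control endpoint measuring basal TAL promoter reporter mRNA not a specific factor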); settings: HepG2 Attagene cis-factorial TAL promoter reporter; actives raise or lower the signal
Method in brief: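 In this cell-based multiplex, HepG2 liver cells bearing cis-promoter reporter constructs are dosed for 24 hours. Total RNA is reverse-transcribed and amplified, labelled fragments are sized by capillary electrophoresis, and signal changes are fitted bidirectionally versus DMSO.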

[7] = ATG_M_06_TRANS: Attagene TRANS-FACTORIAL HepG2 Assay for M06 Transcription Factor (Internal Marker) (AID 2282983); settings: HepG2 Attagene TRANS M06 internal marker reporter
Method in brief: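 After a 24 h chemical treatment of transfected HepG2, RNA underwent DNase I treatment, reverse transcription and reporter-specific PCR; labelled, HpaI-digested products were sized by capillary electrophoresis. Signal increase relative to DMSO defined activity.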

[8] = ATG_NRF2_ARE_CIS: Attagene CIS-FACTORIAL HepG2 Assay for human Nuclear Factor Erythroid 2 Related Factor 2 (NFR2) response to Antioxidant Response Elements (ARE) (AID 2282992; active = hit-call score of the fitted dose curve at least 0.9, where 1 is the maximum; inactive = score below 0.9;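 as to AC50: reporter mRNA level measured by RT-PCR and capillary electrophoresis fluorescence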); settings: HepG2 Attagene ARE/NRF2 reporter, transcription factor activity; actives raise or lower the signal
Method in brief: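 HepG2 cells transiently transfected with multiplexed cis-element reporter constructs, 24 h after chemical dosing; reporter mRNA quantified by RT-PCR, fluorescent primer extension, HpaI digestion and capillary electrophoresis. Bidirectional fit relative to DMSO.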

[9] = target: human Peroxisome Proliferator-activated Receptor delta (PPARd), PPARD (gene 5467) (UniProt Q03181); test: ATG_PPARd_TRANS: Attagene TRANS-FACTORIAL HepG2 Assay for human Peroxisome Proliferator-activated Receptor delta (PPARd) (AID 2283002)
Method in brief: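 Multiplexed trans-activation format: HepG2 liver cells expressing exogenous NR-Gal4 chimeras and GAL4-UAS reporters were exposed for 24 h. Reporter mRNA was detected by RT-PCR with capillary electrophoresis fluorescence; activity fitted as gain of signal relative to DMSO.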

[10] = target: Nuclear receptor subfamily 1 group I member 2 (Homo sapiens) (UniProt O75469); test: ATG_PXR_TRANS: Attagene TRANS-FACTORIAL HepG2 Assay for human Pregnane X Receptor (PXR) (AID 2283008)
Method in brief: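 HepG2 cells transiently transfected with GAL4-UAS reporter units and PXR-Gal4 chimera, exposed 24 h. Reporter mRNA quantified by RT-PCR, fluorescent labelling, HpaI digestion and capillary electrophoresis; gain of signal vs DMSO.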

[11] = TOX21_p53_BLA_p3_viability: Viability Assessment in the Tox21 HCT-116 p53 Agonism Beta-lactamase Assay, Phase 3 (AID 2283593);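 also: cells exposed to compound for 16 h before reading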
Method in brief: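 HCT-116 cells (4000/well) rested 5 h at 37C, then got DMSO compounds by pin tool (217-fold dilution) for 16 h at 37C, 5% CO2. After the bla read, CellTiter-Glo was added and luminescence read at 30 min, room temperature.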

[12] = target: Cellular tumor antigen p53 (Homo sapiens) (UniProt P04637); test: TOX21_p53_BLA_p5_ratio: Tox21 HCT-116 p53 Agonism Beta-lactamase Assay, Ratio, Phase 5 (AID 2283599)
Method in brief: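 HCT-116 cells carrying a p53-inducible beta-lactamase reporter were seeded at 4000 cells/well and dosed after 5 h with compound in DMSO (217-fold dilution). After 16 h at 37C, CCF4-AM substrate was added for 2 h, and the 460/530 nm emission ratio was scored as gain-of-signal versus DMSO.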

[13] = TOX21_p53_BLA_p5_viability: Viability Assessment in the Tox21 HCT-116 p53 Agonism Beta-lactamase Assay, Phase 5 (AID 2283600)
Method in brief: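 Compounds, pinned from DMSO at 217-fold dilution, were left on the cells for 16 h. The viability endpoint was ATP content measured by CellTiter-Glo luminescence, where falling signal reflects cytotoxicity.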

[14] = ACEA_ER_AUC_viability: ACEA Biosciences xCELLigence Real-Time Cell Analysis on Estrogen Receptor Agonism for Viability (AID 2283782);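 also: continuous compound exposure with impedance area under curve over 80 h; hit means loss of impedance signal meaning reduced cell growth or viability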
Method in brief: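 T-47D human breast cells in phenol red-free RPMI1640 with 10% charcoal-stripped FBS were dosed with an 8-point 1:4 dilution series from 100 uM top final concentration, in duplicate. Impedance-based growth was followed for 80 h; AUC analysed versus DMSO.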

[15] = ATG_CMV_CIS: Attagene CIS-FACTORIAL HepG2 Assay for human CMV (Internal Marker) (AID 2282928; active = hit-call score of the fitted dose curve at least 0.9, where 1 is the maximum; inactive = score below 0.9;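 also: endpoint acts as a background internal control marker rather than a target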); settings: HepG2 CMV promoter reporter, transcription factor profiling; actives raise or lower the signal
Method in brief: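 CMV internal-marker background readout in transiently transfected HepG2 cells bearing cis-regulated reporter units. Reporter mRNA is measured 24 h after dosing by RT-PCR and capillary electrophoresis, with bidirectional fitting against DMSO.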

[16] = ATG_AP_1_CIS: Attagene CIS-FACTORIAL HepG2 Assay for human Activator Protein 1 (AP-1) (AID 2282931; active = hit-call score of the fitted dose curve at least 0.9, where 1 is the maximum; inactive = score below 0.9); settings: HepG2 Attagene cis-factorial AP-1 reporter mRNA; actives raise or lower the signal
Method in brief: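 Endogenous transcription-factor activity in human HepG2 liver cells is read through a cis-promoter reporter transcript, sampled 24 h after dosing. Detection uses RT-PCR with capillary electrophoresis; values come from bidirectional fitting relative to DMSO.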

[17] = ATG_M_19_TRANS: Attagene TRANS-FACTORIAL HepG2 Assay for M19 Transcription Factor (Internal Marker) (AID 2282974); settings: HepG2 Attagene TRANS-FACTORIAL M19 internal marker reporter
Method in brief: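 Cells: human HepG2, transiently transfected with multiplexed reporter transcription units. Exposure: 24 h. Detection: RT-PCR of reporter mRNA with capillary electrophoresis. Analysis: gain-of-signal vs DMSO.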

[18] = target: Hepatocyte nuclear factor 4-alpha (Homo sapiens) (UniProt P41235); test: ATG_HNF4a_TRANS: Attagene TRANS-FACTORIAL HepG2 Assay for human Hepatocyte Nuclear Factor 4 alpha (HNF4a) (AID 2282982); settings: HepG2 HNF4a transactivation reporter, mRNA readout
Method in brief: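 Cells used were human HepG2, transiently carrying GAL4-UAS reporter units read out against exogenous NR-GAL4 chimeras. Reporter transcript levels after 24 h dosing were quantified by fluorescent RT-PCR and capillary electrophoresis.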

[19] = target: human Thyroid Receptor alpha (THRa1), THRA (gene 7067) (UniProt P10827); test: ATG_THRa1_TRANS: Attagene TRANS-FACTORIAL HepG2 Assay for human Thyroid Receptor alpha (THRa1) (AID 2283014)
Method in brief: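 Transient HepG2 transfection, NR-Gal4 chimera driving GAL4-UAS reporters; 24 h compound exposure; total RNA, oligo(dT) RT, PCR, fluorescent primer extension, capillary electrophoresis. Upward direction vs DMSO control.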

[20] = target: human Fibroblast Growth Factor Receptor 1 (FGFR1), FGFR1 (gene 2260) (UniProt P11362); test: NVS_ENZ_hFGFR1: NovaScreen (NVS) Enzymatic Assay for human Fibroblast Growth Factor Receptor 1 (FGFR1) (AID 2283159)
Method in brief: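 Cell-free recombinant kinase with fluorescent substrate, product separated by electrophoretic mobility shift; read 1 hour after dosing, loss of signal relative to DMSO. Initial screen in duplicate at 25 uM, actives followed in concentration series.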

Measured: AC50

Chain of Hepatocyte nuclear factor 6 (Homo sapiens) (Q9UBC0 whole entry, looked up): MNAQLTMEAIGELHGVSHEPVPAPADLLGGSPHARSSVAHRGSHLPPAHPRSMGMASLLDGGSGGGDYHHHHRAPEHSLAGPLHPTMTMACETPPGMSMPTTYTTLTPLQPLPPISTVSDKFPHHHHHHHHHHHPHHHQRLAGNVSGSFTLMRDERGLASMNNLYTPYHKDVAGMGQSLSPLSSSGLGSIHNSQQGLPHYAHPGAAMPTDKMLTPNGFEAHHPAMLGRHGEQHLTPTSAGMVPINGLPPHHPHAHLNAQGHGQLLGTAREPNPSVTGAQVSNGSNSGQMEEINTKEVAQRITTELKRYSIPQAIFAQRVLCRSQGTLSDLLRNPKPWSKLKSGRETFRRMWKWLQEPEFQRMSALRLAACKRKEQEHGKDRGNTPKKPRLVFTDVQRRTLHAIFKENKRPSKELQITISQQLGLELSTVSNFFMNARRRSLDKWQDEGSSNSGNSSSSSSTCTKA
Chain of Cellular tumor antigen p53 (Homo sapiens) (P04637 whole entry, looked up): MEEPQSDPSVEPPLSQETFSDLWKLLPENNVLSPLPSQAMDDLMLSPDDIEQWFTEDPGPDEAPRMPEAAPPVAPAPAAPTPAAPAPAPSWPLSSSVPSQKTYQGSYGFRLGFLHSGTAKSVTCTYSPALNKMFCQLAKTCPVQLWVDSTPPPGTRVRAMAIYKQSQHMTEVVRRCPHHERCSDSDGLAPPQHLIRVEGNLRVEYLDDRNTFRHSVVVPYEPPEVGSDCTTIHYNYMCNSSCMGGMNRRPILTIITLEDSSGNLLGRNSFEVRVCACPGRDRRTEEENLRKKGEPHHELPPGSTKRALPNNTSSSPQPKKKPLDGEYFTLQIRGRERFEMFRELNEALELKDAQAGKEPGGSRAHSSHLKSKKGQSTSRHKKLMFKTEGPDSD
Chain of Hepatocyte nuclear factor 4-alpha (Homo sapiens) (P41235 whole entry, looked up, the tested form may be a part): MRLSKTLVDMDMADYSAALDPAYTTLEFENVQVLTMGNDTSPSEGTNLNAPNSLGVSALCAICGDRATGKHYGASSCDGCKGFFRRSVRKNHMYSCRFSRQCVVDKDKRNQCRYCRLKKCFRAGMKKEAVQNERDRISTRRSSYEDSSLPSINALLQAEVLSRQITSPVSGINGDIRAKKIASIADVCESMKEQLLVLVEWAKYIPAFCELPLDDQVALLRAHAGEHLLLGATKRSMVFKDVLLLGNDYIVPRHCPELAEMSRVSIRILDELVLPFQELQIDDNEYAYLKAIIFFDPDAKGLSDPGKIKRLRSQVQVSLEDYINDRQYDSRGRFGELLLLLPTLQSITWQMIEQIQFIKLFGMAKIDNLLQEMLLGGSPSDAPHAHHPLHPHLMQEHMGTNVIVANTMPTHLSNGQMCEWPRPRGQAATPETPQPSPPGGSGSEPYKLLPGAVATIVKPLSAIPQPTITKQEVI
Chain of Nuclear receptor subfamily 1 group I member 2 (Homo sapiens) (O75469 whole entry, looked up, the tested form may be a part): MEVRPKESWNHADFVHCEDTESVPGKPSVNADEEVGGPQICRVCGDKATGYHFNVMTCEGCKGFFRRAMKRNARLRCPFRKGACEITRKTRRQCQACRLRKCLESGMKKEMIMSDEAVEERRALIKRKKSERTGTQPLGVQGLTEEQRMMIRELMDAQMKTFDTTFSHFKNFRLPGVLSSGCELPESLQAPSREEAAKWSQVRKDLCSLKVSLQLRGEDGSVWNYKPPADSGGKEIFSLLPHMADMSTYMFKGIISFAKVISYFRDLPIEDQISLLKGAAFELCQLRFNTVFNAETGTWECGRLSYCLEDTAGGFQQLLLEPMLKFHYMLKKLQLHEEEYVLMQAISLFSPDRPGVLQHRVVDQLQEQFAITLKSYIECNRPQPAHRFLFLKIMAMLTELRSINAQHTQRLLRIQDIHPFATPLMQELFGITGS
Chain of human Peroxisome Proliferator-activated Receptor delta (PPARd), PPARD (gene 5467) (Q03181 whole entry, looked up, the tested form may be a part): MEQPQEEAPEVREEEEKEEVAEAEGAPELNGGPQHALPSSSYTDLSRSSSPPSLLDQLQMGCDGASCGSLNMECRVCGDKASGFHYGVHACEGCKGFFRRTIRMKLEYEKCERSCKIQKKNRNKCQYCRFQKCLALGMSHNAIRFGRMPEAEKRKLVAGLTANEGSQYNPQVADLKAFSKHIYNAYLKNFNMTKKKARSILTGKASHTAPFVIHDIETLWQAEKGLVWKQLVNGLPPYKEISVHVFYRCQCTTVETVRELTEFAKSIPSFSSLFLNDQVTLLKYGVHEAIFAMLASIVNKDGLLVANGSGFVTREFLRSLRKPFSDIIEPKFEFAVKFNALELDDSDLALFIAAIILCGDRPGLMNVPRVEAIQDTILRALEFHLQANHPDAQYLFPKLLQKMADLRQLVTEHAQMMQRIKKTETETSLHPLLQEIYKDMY
Chain of human Thyroid Receptor alpha (THRa1), THRA (gene 7067) (P10827 whole entry, looked up, the tested form may be a part): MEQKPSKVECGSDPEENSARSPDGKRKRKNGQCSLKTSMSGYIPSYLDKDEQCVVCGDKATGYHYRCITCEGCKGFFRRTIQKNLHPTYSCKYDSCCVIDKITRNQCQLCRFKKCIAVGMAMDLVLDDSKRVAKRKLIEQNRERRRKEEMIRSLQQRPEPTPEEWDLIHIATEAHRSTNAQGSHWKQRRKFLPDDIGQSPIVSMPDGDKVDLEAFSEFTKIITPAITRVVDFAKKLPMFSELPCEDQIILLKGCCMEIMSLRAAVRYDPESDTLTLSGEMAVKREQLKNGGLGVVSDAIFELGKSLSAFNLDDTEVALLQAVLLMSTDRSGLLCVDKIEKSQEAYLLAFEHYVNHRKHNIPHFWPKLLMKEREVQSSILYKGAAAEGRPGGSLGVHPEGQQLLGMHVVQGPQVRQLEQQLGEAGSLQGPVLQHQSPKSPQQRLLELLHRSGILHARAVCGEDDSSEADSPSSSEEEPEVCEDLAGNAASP
Chain of human Fibroblast Growth Factor Receptor 1 (FGFR1), FGFR1 (gene 2260) (P11362 whole entry, looked up): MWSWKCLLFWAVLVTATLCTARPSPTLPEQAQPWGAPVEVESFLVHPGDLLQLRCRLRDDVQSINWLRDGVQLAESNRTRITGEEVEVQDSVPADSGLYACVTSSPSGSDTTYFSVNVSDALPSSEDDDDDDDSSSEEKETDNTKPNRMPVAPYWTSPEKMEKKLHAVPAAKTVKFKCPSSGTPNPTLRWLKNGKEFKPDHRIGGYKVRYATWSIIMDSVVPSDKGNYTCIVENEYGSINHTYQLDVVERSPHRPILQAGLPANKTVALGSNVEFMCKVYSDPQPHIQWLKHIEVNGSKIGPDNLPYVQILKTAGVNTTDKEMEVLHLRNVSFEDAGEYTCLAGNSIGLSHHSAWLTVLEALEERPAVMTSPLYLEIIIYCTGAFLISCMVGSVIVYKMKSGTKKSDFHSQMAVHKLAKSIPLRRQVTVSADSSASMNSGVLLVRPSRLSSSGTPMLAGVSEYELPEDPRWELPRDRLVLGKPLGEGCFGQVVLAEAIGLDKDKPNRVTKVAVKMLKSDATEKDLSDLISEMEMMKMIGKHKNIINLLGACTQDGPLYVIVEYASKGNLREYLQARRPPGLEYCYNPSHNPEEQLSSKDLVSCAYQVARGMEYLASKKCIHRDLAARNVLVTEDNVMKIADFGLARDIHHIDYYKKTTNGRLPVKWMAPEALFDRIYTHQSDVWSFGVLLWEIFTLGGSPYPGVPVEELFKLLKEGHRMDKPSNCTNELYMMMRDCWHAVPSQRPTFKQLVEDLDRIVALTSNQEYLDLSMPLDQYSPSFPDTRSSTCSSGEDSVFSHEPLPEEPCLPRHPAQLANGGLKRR

c1ccc(P(c2ccccc2)c2ccccc2)cc1
inactive: [1] | [2] | [3] | [4] | [5] | [6] | [7] | [9] | [11] | [12] | [13]
active: [8] 21.5 µM | [10] 6.89 µM | [14] 82.9 µM

C[N+](C)(C)CC(=O)O
active: [14] 25.6 µM
inactive: [15] | [16] | [3] | [4] | [17] | [18] | [8] | [9]

N#CCCCCC#N
inactive: [15] | [2] | [3] | [4] | [5] | [6] | [7] | [19] | [20] | [13]

CC(C)COP(=O)(OCC(C)C)OCC(C)C
active: [8] 37 µM | [10] 1.52 µM
inactive: [15] | [3] | [6] | [7] | [19] | [11] | [12]

CCOP(=O)(OCC)OCC
inactive: [15] | [2] | [4] | [5] | [6] | [17] | [18] | [9] | [10] | [19] | [11] | [12] | [13] | [14]

CC1CCC(=O)O1 (stereo not given)
active: [14] 50 µM
inactive: [16] | [1] | [3] | [4] | [6] | [17] | [18] | [8] | [10] | [19] | [12]

Nc1ccccc1C(=O)OCCc1ccccc1
active: [5] 21.3 µM | [6] 33.4 µM | [8] 13.1 µM | [10] 19.2 µM
inactive: [16] | [2] | [3] | [18] | [7] | [19] | [11] | [12] | [13]

Oc1ccc(C2(c3ccc(O)cc3)c3ccccc3-c3ccccc32)cc1
active: [1] 14 µM | [2] 14.8 µM | [4] 16.8 µM | [10] 0.384 µM | [11] 237 nM | [13] 74 µM
inactive: [16] | [3] | [6] | [7] | [19]

N#CCCCl
inactive: [16] | [1] | [2] | [3] | [4] | [5] | [18] | [7] | [8] | [10] | [11] | [12] | [13]

CC(=O)c1cc2c(cc1C)C(C)(C)C(C)CC2(C)C (stereo not given)
active: [16] 26.6 µM | [4] 171 µM | [8] 26.7 µM | [10] 3.25 µM | [14] 79.9 µM
inactive: [2] | [3] | [5] | [6] | [17] | [18] | [7] | [9] | [19] | [13]
